Data on 17 compounds can be found in the supplement of paper PMC6089552.

This assay has as its system A673/TR/shEF. Kind of assay: cell viability (LOESS-normalised, relative to median of negative controls) (log2 ratio); higher = more viable cells (less compound effect), active = hit call of the paper (over 3 MAD below the median). The following applies: treatment time: 72 h. A digest of the protocol:
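A673/TR/shEF Ewing sarcoma cells were plated at 1,500 per well in 384-well plates and cultured with or without doxycycline, added 24 h before compounds, to induce EWS-FLI1 shRNA knockdown. Library compounds at two or more concentrations, alongside DMSO controls, were applied for three days. Cell viability was measured by CellTiter-Glo luminescence on an Envision reader. Readings were LOESS-corrected per plate, divided by the median of negative controls and log2-transformed, and hits were wells lying at least three median absolute deviations from the median of all screened wells.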

The mark [1] stands for this setting: 0.25 µM, library screen: screen1, EWS-FLI1 expression: high (no doxycycline).
[2] abbreviates: 0.25 µM, library screen: screen1, EWS-FLI1 expression: low (doxycycline-induced shRNA knockdown).
[3] abbreviates: 0.25 µM, library screen: screen2, EWS-FLI1 expression: high (no doxycycline).
[4] abbreviates: 0.25 µM, library screen: screen2, EWS-FLI1 expression: low (doxycycline-induced shRNA knockdown).
Where [5] appears, read: 2.5 µM, library screen: screen1, EWS-FLI1 expression: high (no doxycycline).
Setting [6] is: 2.5 µM, library screen: screen1, EWS-FLI1 expression: low (doxycycline-induced shRNA knockdown).
The mark [7] stands for this setting: 2.5 µM, library screen: screen2, EWS-FLI1 expression: high (no doxycycline).
Setting [8] is: 2.5 µM, library screen: screen2, EWS-FLI1 expression: low (doxycycline-induced shRNA knockdown).

Molecules are shown by their SMILES. Among all 3,200 compounds or so, about 300 (9.4%) showed activity. The sample holds actives, similar compounds and a random draw of the others, so the mix is not that of the screen.

Regarding `CCCC(C)(COC(N)=O)COC(=O)NC(C)C` (stereo unspecified), the “cell viability (log2)” value is, setting by setting: under setting [1], 0.0415 (inactive); under setting [2], 0.112 (inactive); under setting [3], 0.196 (inactive); under setting [4], 0.0672 (inactive); under setting [5], 0.137 (inactive); under setting [6], 0.151 (inactive). Moreover, the “cell viability (log2)” value runs as follows: under setting [7], -0.0715 (active); under setting [8], 0.121 (inactive).
In the case of `C[N+]1=Cc2cc3c(cc2CC1)OCO3`, the “cell viability (log2)” value runs as follows: under setting [1], 0.0752 (inactive); under setting [2], 0.0244 (inactive); under setting [5], 0.15 (inactive); under setting [6], 0.0111 (inactive).
With `COc1ccc([C@H]2Oc3c(I)c(OC)cc(OC)c3C[C@@H]2O)cc1OC`, the “cell viability (log2)” value reads like this: under setting [1], -0.0318 (inactive); under setting [2], 0.027 (inactive); under setting [5], 0.0859 (inactive); under setting [6], 0.059 (inactive).
In the case of `N#C/C(=C\c1ccc(O)cc1)C(=O)O`, the “cell viability (log2)” value under setting [1] was 0.0465 (inactive), the “cell viability (log2)” value under setting [2] is 0.0904 (inactive), the “cell viability (log2)” value under setting [5] was 0.146 (inactive) and the “cell viability (log2)” value under setting [6] is 0.0788 (inactive).
As for `C[C@@H](N)Cc1cnc[nH]1`, the “cell viability (log2)” value is 0.0946 (inactive) under setting [3], 0.0207 (inactive) under setting [4], 0.146 (inactive) under setting [7] and 0.00233 (inactive) under setting [8].
`OC[C@H]1O[C@@H](n2cnc3cc(Cl)c(Cl)cc32)[C@H](O)[C@@H]1O`: the “cell viability (log2)” value was 0.182 (inactive) (0.025 µM, library screen: screen1, EWS-FLI1 expression: high (no doxycycline)); -0.067 (inactive) (0.025 µM, library screen: screen1, EWS-FLI1 expression: low (doxycycline-induced shRNA knockdown)); 0.227 (inactive) under setting [1]; 0.0134 (inactive) under setting [2]; -0.183 (active) under setting [5]; 0.128 (inactive) under setting [6]. Further, the “cell viability (log2)” value (25 µM, library screen: screen1, EWS-FLI1 expression: high (no doxycycline)) is -0.16 (active) and the “cell viability (log2)” value (25 µM, library screen: screen1, EWS-FLI1 expression: low (doxycycline-induced shRNA knockdown)) is 0.0669 (inactive).
`Cc1cc([C@@H]2CCCN2C)on1`: the “cell viability (log2)” value is, setting by setting: under setting [3], 0.0967 (inactive); under setting [4], 0.135 (inactive); under setting [7], 0.0205 (inactive); under setting [8], 0.0708 (inactive).
`CN1CC[C@]2(CCN3CCc4c(oc5ccccc45)[C@@H]3C2)N(C)C1=O`: the “cell viability (log2)” value runs as follows: under setting [3], 0.195 (inactive); under setting [4], 0.0926 (inactive); under setting [7], 0.114 (inactive); under setting [8], 0.114 (inactive).
Regarding `CCCCN(CC)c1c([N+](=O)[O-])cc(C(F)(F)F)cc1[N+](=O)[O-]`, the “cell viability (log2)” value reads like this: under setting [1], 0.116 (inactive); under setting [2], 0.132 (inactive); under setting [5], 0.0478 (inactive); under setting [6], 0.194 (inactive).
Take `ClC1=C(Cl)C2(Cl)C3C(Cl)C=CC3C1(Cl)C2(Cl)Cl` (stereo unspecified): the “cell viability (log2)” value reads like this: under setting [1], 0.152 (inactive); under setting [2], 0.0412 (inactive); under setting [5], 0.0862 (inactive); under setting [6], 0.0598 (inactive).
With `CC(C)N1C(=O)c2ccccc2NS1(=O)=O`, the “cell viability (log2)” value is 0.113 (inactive) under setting [1], 0.086 (inactive) under setting [2], 0.0391 (inactive) under setting [5] and 0.0775 (inactive) under setting [6].
Take `C/C=C(/C)C(=O)O[C@H]1C(C)=C2[C@H]([C@@H]1OC(=O)CCCCCCC)[C@@](C)(OC(C)=O)C[C@H](OC(=O)CCC)[C@@]1(O)[C@H]2OC(=O)[C@@]1(C)O`: the “cell viability (log2)” value was -3.16 (active) under setting [3], -2.76 (active) under setting [4], -3.49 (active) under setting [7] and -2.81 (active) under setting [8].
For `CN1C(=O)CN=C(c2ccccc2)c2cc(Cl)ccc21`, the “cell viability (log2)” value reads like this: under setting [1], 0.0871 (inactive); under setting [2], 0.0866 (inactive); under setting [5], 0.123 (inactive); under setting [6], 0.0545 (inactive).
As to `C[C@]12CC[C@H]3[C@@H](CCC4=CC(=O)CC[C@@]43C)[C@@H]1CC[C@@H]2O`, the “cell viability (log2)” value was 0.0751 (inactive) under setting [1], -0.0159 (inactive) under setting [2], 0.0937 (inactive) under setting [5] and -0.0498 (inactive) under setting [6].
As for `O=c1cccc2n1CC1CC2CN2CCCCC12` (stereo unspecified), the “cell viability (log2)” value is, setting by setting: under setting [1], 0.16 (inactive); under setting [2], 0.0123 (inactive); under setting [5], 0.153 (inactive); under setting [6], 0.0958 (inactive).
Taken in the same sequence, the figures for `NCCc1cc(O)c(O)cc1O` were 0.0637 (inactive), 0.155 (inactive), 0.144 (inactive) and 0.129 (inactive).
Consider `CC(=O)OCC1=C(C(=O)O)N2C(=O)[C@@H](NC(=O)CCC[C@@H](N)C(=O)O)[C@H]2SC1`, for which the “cell viability (log2)” value under setting [3] is 0.263 (inactive), the “cell viability (log2)” value under setting [4] was 0.114 (inactive), the “cell viability (log2)” value under setting [7] is 0.155 (inactive) and the “cell viability (log2)” value under setting [8] is 0.174 (inactive).
